# From PubChem BioAssay (EPA / NIEHS)
# Some compounds were tested as several samples or in several runs, with calls that do not always agree. Active and inactive are the calls of the source. Rule for the calls: active = hit-call score of the fitted dose curve at least 0.9, where 1 is the maximum; inactive = score below 0.9.
# Test: CCTE_Shafer_MEA_dev_burst_duration_mean: CCTE's Neural Network Formation Assay for Mean Burst Duration, Shafer Lab (AID 2284045);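 for AC50: curve fitted for loss meaning shorter burst duration than DMSO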
# Description: CCTE_Shafer_MEA_dev assay is conducted using Axion Biosystems 48 well microelectrode array (MEA) plates and Maestro recording system. Each well of the MEA plate contains a grid of 16 microelectrodes embedded in the culture surface. Electrically active cells, such as neurons, can be cultured over the electrodes, and electrical activity in these cells can be recorded extracellularly. The spontaneous firing of neurons is captured from each electrode on a microsecond timescale providing both temporally and spatially precise data. […] The CCTE_Shafer_MEA_dev assay uses primary cultures of rat cortical neurons. Recordings are made on days post-plating 5, 7, 9 and 12. As these cultures mature over time, neural networks develop functional activity and form cohesive networks in which electrical activity can be highly coordinated. CCTE_Shafer_MEA_dev_burst_duration_mean is 1 of 19 assay components of the CCTE_Shafer_MEA_dev assay. It measures the average time interval from the first spike (action potential firing) to the last spike in a singe-electrode burst (temporally-clustered group of spikes) during a recording in a microelectrode array (MEA) using Axion Biosystems Maestro 768 channel amplifier with the AxIS adaptive spike detector. The mean burst duration is averaged across the actively bursting electrodes to report a well-mean value. To collapse across multiple recordings made on days post-plating 5, 7, 9 and 12, the trapezoidal area-under-the-curve of the component is calculated.Data from the assay component CCTE_Shafer_MEA_dev_burst_duration_mean was analyzed into 1 assay endpoint. This assay endpoint, CCTE_Shafer_MEA_dev_burst_duration_mean, was analyzed in the negative analysis fitting direction relative to DMSO as the negative control and baseline of activity. Using a type of functional reporter, gain or loss-of-signal activity can be used to understand electrical activity.
# On the day prior to culture, each well was coated thoroughly with 150 uL of 0.05% polyethyleneimine (PEI, Sigma Cat P3143) in 50 mM HEPES (Sigma Cat H7523) at a pH of 8. The plate was incubated at 37C for one hour. PEI was rinsed out with 500 uL of sterile water three times. Plates were stored at 4C until the day of culture. This culture was plated at a seeding density of 1.5 x 10^5 cells/well on a 48-well MEA plate, prepared as described above. Cells were administered via a 25 uL media/laminin ([…]; Sigma Cat L2020-1MG) drop directly onto the microelectrode array, as adding the cells with the laminin results in better attachment than pre-coating with laminin. After 2 hours, an additional 475 uL of cortical media was added and the cells returned to the incubator. Exposure starts at day 0 of plating and is continued over twelve days of network development until the experiment is terminated. Cells are fed with fresh medium on DIV 5 and 9, following the recordings on those days. The entire volume of media in the well is exchanged and any vehicle or compound treatment is renewed. Complete details are found in OP-NHEERL/ISTD/SBB/TJS/2015-03-r0 (available on request, email shafer.tim@epa.gov). Measurement of the electrical activity is non-invasive, and recordings can be made from the same plate over multiple different days of the culture. In cortical neurons, this allows for the measurement of extracellular action potentials over the period during which networks form in the MEA plate.
SMILES,outcome,AC50
CC1(C)[C@@H](C=C(Cl)Cl)[C@@H]1C(=O)O[C@@H](C#N)c1ccc(F)c(Oc2ccccc2)c1,inactive,
CCOP(=S)(OCC)SCS(=O)C(C)(C)C (stereo not given),inactive,
CNC(=N[N+](=O)[O-])NCC1CCOC1 (stereo not given),inactive,
c1ccc2c(c1)cc1ccc3cccc4ccc2c1c34,inactive,
COP(=O)(OC)SCN1C(=O)c2ccccc2C1=O,inactive,
CCOP(=O)(OCC)SCSC(C)(C)C,inactive,
C/C(=C/C=C/[C@@H](C)C(=O)O)[C@H]1CN[C@H](C(=O)O)[C@H]1CC(=O)O,inactive,0.992 µM (active)
CCC1(c2ccccc2)C(=O)NC(=O)NC1=O,inactive,
CN1C(=O)CN=C(c2ccccc2)c2cc(Cl)ccc21,inactive,
C=CCN1CC[C@]23c4c5ccc(O)c4O[C@H]2C(=O)CC[C@@]3(O)[C@H]1C5,inactive,
CC1(C)[C@H](C(=O)O[C@H](C#N)c2cccc(Oc3ccccc3)c2)[C@@H]1C=C(Br)Br,,5.29 µM (active)
C[C@H](N)Cc1ccccc1,inactive,
CC1(C)[C@H](C=C(Cl)Cl)[C@@H]1C(=O)O[C@@H](C#N)c1cccc(Oc2ccccc2)c1,inactive,
C#CCN(C)[C@H](C)Cc1ccccc1,inactive,
Brc1ccc(Oc2ccc(Br)cc2Br)c(Br)c1,inactive,
CC(C)CCCCCCCOP(=O)(Oc1ccccc1)Oc1ccccc1,inactive,
CCOP(=O)(O)OCC (tested in a mixture with another compound),inactive,
CC1(C)C(C=C(Cl)c2ccc(Cl)cc2)C1C(=O)OC(C#N)c1ccc(F)c(Oc2ccccc2)c1 (stereo not given),inactive,
[CH3][Sn]([CH3])[CH3],,0.992 µM (active)
CCOP(=O)(OCC)OC(Cl)C(Cl)(Cl)Cl (stereo not given),,1.22 µM (active)

SMILES,outcome,AC50
CCOP(=O)(OCC)SCSCC,inactive,
O=C(O)CNCP(=O)(O)O,inactive,
CC1(C)[C@H](C=C(Cl)Cl)[C@H]1C(=O)OCc1c(F)c(F)cc(F)c1F,,9.92 µM (active)
CC1(C)C(C=C(Cl)Cl)C1C(=O)O[C@H](C#N)c1cccc(Oc2ccccc2)c1 (stereo not given in full),,0.65 µM (active)
COC(=O)[C@H]1[C@@H](OC(=O)c2ccccc2)C[C@@H]2CC[C@H]1N2C,inactive,
CN[C@]1(c2ccccc2Cl)CCCCC1=O,inactive,
CCCCC(CC)COC(=O)c1cc(Br)c(Br)c(Br)c1Br (stereo not given),inactive,
CC(=O)[O-].[Tl+],inactive,
O=[As]O,,2.5 µM (active)
CC(=O)[O-].CC(=O)[O-].O.O.O.[Pb+2],inactive,
CP(=O)(O)CC[C@H](N)C(=O)O,inactive,
CC1CCCC1.[C-]#[O+].[C-]#[O+].[C-]#[O+].[Mn],inactive,
c1ccc2cc3c(cc2c1)-c1cccc2cccc-3c12,inactive,
C[n+]1ccc(-c2cc[n+](C)cc2)cc1,,2.29 µM (active)
Cn1nc(C(F)(F)F)c(CS(=O)(=O)C2=NOC(C)(C)C2)c1OC(F)F,inactive,
O.O.O.O.O.[Cd+2].[Cd+2].[Cl-].[Cl-].[Cl-].[Cl-],,0.375 µM (active)
CCOP(=O)(Oc1cnc(C(C)(C)C)nc1)OC(C)C (stereo not given),inactive,
CCC[CH2][Sn]([CH2]CCC)([CH2]CCC)[O][Sn]([CH2]CCC)([CH2]CCC)[CH2]CCC,,0.034 µM (active)
CP(=O)(O)CCC(N)C(=O)O (stereo not given),inactive,
